# Reference: PubChem BioAssay (NCATS)
# Inconclusive results are not listed. Active and inactive are the calls of the source. Unless noted, the call rests on the fitted dose curve.
# Experiments:
# [1] = biological target: Lysosomal acid glucosylceramidase (Homo sapiens) (UniProt P04062); assay: Glucocerebrosidase-p2 (AID 348; in the data active means potency below about 10 µM; further: potency means the concentration at half of the fitted maximal effect); conditions: purified GBA, blue fluorogenic substrate, 40 min
# How it was run: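 Normal human glucocerebrosidase (0.2 nM) with blue fluorogenic substrate (80 uM final) in citrate/phosphate pH 5.9 with 10mM sodium taurocholate, 0.01% tween-20; 40 min RT, NaOH/glycine stop; fluorescence Ex 365/Em 440; AC50 from a titration from 0.6 nM upwards.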
# [2] = AP1 Signaling Pathway (AID 357; active means well fitted curve in either direction with a large enough effect, not every such curve was filed as active;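 further: ME-180 reporter cells stimulated with EGF at its EC50 level; on the % scale 0 is the no-effect control and ±100 the full control effect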)
# How it was run: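 A ratiometric CCF4 readout (405 nm excitation; 460 and 530 nm emission) quantified AP-1-driven beta-lactamase in ME-180 cells after 5 h with compound and EC50 EGF; AC50 values were derived for activators and inhibitors.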
# [3] = biological target: Cytochrome P450 1A2 (Homo sapiens) (UniProt P05177); assay: p450-cyp1a2 (AID 410); further: potency means the concentration at half of the fitted maximal effect;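 on activity change, negative = inhibition: -100% = full effect of reference inhibitor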
# How it was run: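 O-Demethylation of luciferin 6' methyl ether by human CYP1A2 is monitored as luciferase luminescence. Substrate sits at Km (100uM); enzyme is 20nM. Values are scaled to 57 uM furafylline as maximal inhibition.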
# [4] = Stat Signaling Pathway (AID 446; active means well fitted curve in either direction with a large enough effect, not every such curve was filed as active;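 further: ME-180 cervical cancer cells given 40 pM IL-6 alongside compound; SIE-controlled beta-lactamase reporter measured as 460/530 nm FRET emission ratio; on the % scale 0 is the no-effect control and ±100 the full control effect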)
# How it was run: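 Compound effects on IL-6-induced STAT reporter activity were measured in ME-180 cells. After overnight culture, cells were co-treated with 40 pM IL-6 for 5 hrs before beta-lactamase substrate loading at room temperature.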
# [5] = biological target: Glucocorticoid receptor (Homo sapiens) (UniProt P04150); assay: GR-EFC Redistribution (AID 451); conditions: CHO-K1 GR-EFC translocation, beta-gal luminescence, 2 h; further: potency means the concentration at half of the fitted maximal effect
# How it was run: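 Translocation of GR-ED fusion to nuclear EA restores b-gal, read by luminescence after 1 h room-temperature detection. Engineered CHO-K1 biosensor cells, 1,000/well, exposed 2 h at 37 C to titrations up to 46 uM final.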
# [6] = biological target: Mitogen-activated protein kinase 10 (Mus musculus) (UniProt Q61831); assay: JNK3 AlphaScreen Assay (AID 530; active means well fitted curve in either direction with a large enough effect, not every such curve was filed as active;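 further: kinase came from lysate of stimulated human HepG2 cells; signal reports phosphorylation of biotinylated GST-cJun 1-79 at Ser73 with 10 µM ATP; on the % scale 0 is the no-effect control and ±100 the full control effect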)
# How it was run: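 qHTS titrations with 15 min compound pre-incubation before adding ATP (10 uM final). Read-out: AlphaScreen of Ser73-phosphorylated biotin-GST-cJun using HepG2 lysate JNK3 activated by IL-1β and TNFα.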
# [7] = qHTS Assay for Lipid Storage Modulators (AID 1519); conditions: Drosophila S3 cells, BODIPY lipid droplet/cell ratio, laser cytometry, cells loaded with oleic acid
# How it was run: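 Cells seeded at 5,000 per well were treated with compounds over a concentration series and loaded with oleic acid (400 uM, as added). Lipid droplet fluorescence (488 nm excitation, 500-530 nm channel) was read by laser-scanning cytometry and normalized to 20 uM Triacsin C.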
# [8] = NFAT Signaling Pathway (AID 444; active means well fitted curve in either direction with a large enough effect, not every such curve was filed as active;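 further: carbachol stimulus at about its EC50 of 1 µM final; on the % scale 0 is the no-effect control and ±100 the full control effect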); conditions: Jurkat NFAT-bla M1, carbachol, beta-lactamase ratio, 5 h
# How it was run: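 Read-out: CCF4 FRET ratio (460 nm/530 nm) after 1 h RT dye loading, used for %activity and AC50 from titration series. Cells: Jurkat NFAT-β-lactamase/M1 line, treated with compound plus 1 uM carbachol for 5 h, 37 °C.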
# [9] = biological target: 3',5'-cyclic-AMP phosphodiesterase 4B (Homo sapiens) (UniProt Q07343); assay: qHTS Assay for Inhibitors of PDE-IV (AID 607; active means well fitted activation curve with a large enough effect in the main read-out, with a control signal flat, not every such curve was filed as active; further: % of control where 0% means no effect)
# How it was run: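 ACTOne HEK293 cells carry a modified cAMP-gated CNG channel and express endogenous PDE4; plated 1000 cells/well, compounds up to 22.9 uM final. Membrane-potential dye fluorescence (ex 535/em 590) was read; parental cells received 10 uM forskolin + 100 uM RO 20-1724.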
# [10] = biological target: Cytochrome P450 3A4 (Homo sapiens) (UniProt P08684); assay: qHTS Assay for Activators of Cytochrome P450 3A4 (AID 885; active means well fitted curve in the direction sought with a large enough effect; an effect the other way counts as inactive or inconclusive; further: nearly all actives have a fitted effect of over 65% in size)
# How it was run: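 CYP3A4 activity: Luciferin-PPXE O-dealkylation, 25uM substrate, 200mM KPO4, RT throughout. Read-out is luciferase luminescence; higher values reflect activation.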
# [11] = biological target: Glucocorticoid receptor (Homo sapiens) (UniProt P04150); assay: GR-GFP Redistribution (AID 450;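 active means compounds whose dose series gives a full or clear partial fitted curve of increased nuclear translocation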; further: potency means the concentration at half of the fitted maximal effect); conditions: U2OS GR-GFP nuclear translocation, laser cytometry, 2 h
# [12] = biological target: ATP-dependent 6-phosphofructokinase (Trypanosoma brucei brucei) (UniProt O15648); assay: qHTS Assay to Find Inhibitors of T. brucei phosphofructokinase: hit validation (AID 492961; active means well fitted curve in the direction sought with a large enough effect; an effect the other way counts as inactive or inconclusive)
# How it was run: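 In this biochemical qHTS validation, titrated compounds were tested against 1.25 nM PFK with 0.1 mM ATP and 0.5 mM F6P. Percent activity came from controls lacking or containing enzyme.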
# [13] = biological target: Luciferin 4-monooxygenase (Photinus pyralis) (UniProt P08659); assay: Biochemical firefly luciferase enzyme assay for NPC (AID 624030; active means well fitted curve in the direction sought with a large enough effect; an effect the other way counts as inactive or inconclusive;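 further: purified P. pyralis luciferase at 10 nM with luciferin and ATP substrate; 0% = DMSO and -100% = full luciferase inhibition by PTC124 control; nearly all actives have a fitted effect of over 70% in size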)
# How it was run: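 Direct inhibition of firefly luciferase enzyme (10 nM final, 50 mM Tris Acetate) assessed by luminescence within 5 minutes. Percent activity scaled between DMSO and PTC124 positive control, with concentration-effect curves classified by fit quality and response.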
# [14] = S16 Schwann cell PMP22 intronic element firefly luciferase assay (AID 624032; active means well fitted curve in the direction sought with a large enough effect; an effect the other way counts as inactive or inconclusive;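 further: plate controls were DMSO for no effect and PTC124 positive control mean for full effect; nearly all actives have a fitted effect of over 30% in size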)
# How it was run: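 Luciferase reporter of PMP22 intronic-element expression in stably transfected S16 rat Schwann cells, read by ONE-Glo luminescence after 24 h compound exposure at 37 C. Activity scaled between DMSO (0%) and positive-control PTC124; concentration-effect curves quality-classified.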
# [15] = qHTS profiling for inhibitors of Plasmodium falciparum proliferation (AID 504749; active means well fitted curve in the direction sought with a large enough effect; an effect the other way counts as inactive or inconclusive;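 further: 0% = DMSO vehicle and full inhibition = artemisinin control; nearly all actives have a fitted effect of over 60% in size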); conditions: P. falciparum in erythrocytes, SYBR Green DNA, 72 h, at 12.8 µM (top of the series)
# How it was run: (§1)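 SYBR Green fluorescence of parasite DNA, read after lysis and overnight dark incubation, measured growth over 72 h in erythrocyte culture at 0.3% parasitemia and 2.5% hematocrit. Data normalised to DMSO and 0.29 uM artemisinin, with plate-drift correction.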
# C2A = assay: as above; conditions: P. falciparum in erythrocytes, SYBR Green DNA, 72 h; series mostly up to 28.7 µM
# How it was run: as §1
# CP192 = assay: as above; conditions: P. falciparum in erythrocytes, SYBR Green DNA, 72 h; series mostly up to 28.7 µM
# How it was run: as §1
# CP262 = assay: as above; conditions: P. falciparum in erythrocytes, SYBR Green DNA, 72 h; series mostly up to 28.7 µM
# How it was run: as §1
# FAB9 = assay: as above; conditions: P. falciparum in erythrocytes, SYBR Green DNA, 72 h; series mostly up to 28.7 µM
# How it was run: as §1
# [16] = biological target: Ubiquitin carboxyl-terminal hydrolase 1 (Homo sapiens) (UniProt O94782); assay: Inhibitors of USP1/UAF1: Pilot qHTS (AID 504865; active means well fitted curve in the direction sought with a large enough effect; an effect the other way counts as inactive or inconclusive;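 further: rhodamine fluorescence freed from ubiquitin-rhodamine substrate followed over time; top concentration of the series differs between compounds; on the % scale 0 is the no-effect control and ±100 the full control effect; nearly all actives have a fitted effect of over 35% in size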)
# How it was run: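 1nM USP1/UAF1 + cpd, 15 min RT; start w/ Ub-Rho 150nM final; kinetic FL 480/540 nm, 6 reads q60 s. Buffer 50mM HEPES pH 7.8, 0.5mM EDTA, 1mM TCEP, 0.01% Tween-20, 0.1 mg/ml BSA.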
# [17] = measured here: cell count channel max response
# [18] = measured here: lipid channel max response
# Glucocorticoid receptor (Homo sapiens), sequence (P04150 whole entry, looked up, the tested form may be a part): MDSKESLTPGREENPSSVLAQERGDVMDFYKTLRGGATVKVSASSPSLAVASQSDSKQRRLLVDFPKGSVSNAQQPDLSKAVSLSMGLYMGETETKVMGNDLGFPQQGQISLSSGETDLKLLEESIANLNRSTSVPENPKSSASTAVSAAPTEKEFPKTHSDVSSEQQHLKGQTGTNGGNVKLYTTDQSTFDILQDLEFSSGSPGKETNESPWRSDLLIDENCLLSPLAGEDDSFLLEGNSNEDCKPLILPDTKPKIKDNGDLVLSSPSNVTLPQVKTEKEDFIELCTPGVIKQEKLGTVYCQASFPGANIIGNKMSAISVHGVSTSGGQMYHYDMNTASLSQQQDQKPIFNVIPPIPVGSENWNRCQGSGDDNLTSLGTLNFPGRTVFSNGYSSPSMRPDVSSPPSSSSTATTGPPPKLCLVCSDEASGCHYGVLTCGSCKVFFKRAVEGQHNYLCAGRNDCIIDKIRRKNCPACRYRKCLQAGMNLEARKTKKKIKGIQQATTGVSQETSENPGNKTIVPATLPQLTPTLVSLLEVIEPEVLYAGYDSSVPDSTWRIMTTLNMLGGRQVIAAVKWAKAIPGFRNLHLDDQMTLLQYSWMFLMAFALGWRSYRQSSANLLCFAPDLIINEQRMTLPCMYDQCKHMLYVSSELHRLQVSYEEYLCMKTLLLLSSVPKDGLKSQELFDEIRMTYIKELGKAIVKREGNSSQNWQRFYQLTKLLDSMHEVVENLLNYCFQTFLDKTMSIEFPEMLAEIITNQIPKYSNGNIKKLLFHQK
# 3',5'-cyclic-AMP phosphodiesterase 4B (Homo sapiens), sequence (Q07343 whole entry, looked up): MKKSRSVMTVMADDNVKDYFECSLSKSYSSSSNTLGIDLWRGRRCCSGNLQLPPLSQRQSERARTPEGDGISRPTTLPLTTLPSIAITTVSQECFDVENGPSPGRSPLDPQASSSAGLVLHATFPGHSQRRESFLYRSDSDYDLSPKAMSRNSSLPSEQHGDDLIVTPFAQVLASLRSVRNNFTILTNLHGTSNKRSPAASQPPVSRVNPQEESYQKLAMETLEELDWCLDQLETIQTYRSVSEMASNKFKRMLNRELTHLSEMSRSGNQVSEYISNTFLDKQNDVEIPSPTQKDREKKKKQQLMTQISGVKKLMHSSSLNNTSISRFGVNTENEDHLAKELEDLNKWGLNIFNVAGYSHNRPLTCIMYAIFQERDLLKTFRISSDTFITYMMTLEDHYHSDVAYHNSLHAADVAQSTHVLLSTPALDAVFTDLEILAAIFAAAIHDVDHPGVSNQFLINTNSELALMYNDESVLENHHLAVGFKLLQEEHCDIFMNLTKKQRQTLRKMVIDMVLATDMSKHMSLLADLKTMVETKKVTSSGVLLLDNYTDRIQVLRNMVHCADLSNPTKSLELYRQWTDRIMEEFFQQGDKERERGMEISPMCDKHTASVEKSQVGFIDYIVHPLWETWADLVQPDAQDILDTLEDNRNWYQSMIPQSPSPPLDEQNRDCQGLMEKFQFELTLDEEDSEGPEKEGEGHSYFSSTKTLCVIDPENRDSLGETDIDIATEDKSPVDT
# Cytochrome P450 1A2 (Homo sapiens), sequence (P05177 whole entry, looked up): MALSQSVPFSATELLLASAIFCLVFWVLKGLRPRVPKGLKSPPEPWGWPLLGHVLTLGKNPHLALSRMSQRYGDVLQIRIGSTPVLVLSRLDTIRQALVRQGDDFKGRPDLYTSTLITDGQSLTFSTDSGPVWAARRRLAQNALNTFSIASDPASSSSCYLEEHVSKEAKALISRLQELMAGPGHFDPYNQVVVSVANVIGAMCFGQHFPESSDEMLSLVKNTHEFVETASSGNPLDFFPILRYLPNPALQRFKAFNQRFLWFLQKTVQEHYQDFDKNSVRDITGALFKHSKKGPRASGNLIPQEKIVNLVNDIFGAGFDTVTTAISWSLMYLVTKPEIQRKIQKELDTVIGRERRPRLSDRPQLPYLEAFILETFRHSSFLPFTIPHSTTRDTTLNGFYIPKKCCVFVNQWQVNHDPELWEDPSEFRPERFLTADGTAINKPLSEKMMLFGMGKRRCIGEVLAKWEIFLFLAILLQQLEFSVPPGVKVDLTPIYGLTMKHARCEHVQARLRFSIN
# Lysosomal acid glucosylceramidase (Homo sapiens), sequence (P04062 whole entry, looked up): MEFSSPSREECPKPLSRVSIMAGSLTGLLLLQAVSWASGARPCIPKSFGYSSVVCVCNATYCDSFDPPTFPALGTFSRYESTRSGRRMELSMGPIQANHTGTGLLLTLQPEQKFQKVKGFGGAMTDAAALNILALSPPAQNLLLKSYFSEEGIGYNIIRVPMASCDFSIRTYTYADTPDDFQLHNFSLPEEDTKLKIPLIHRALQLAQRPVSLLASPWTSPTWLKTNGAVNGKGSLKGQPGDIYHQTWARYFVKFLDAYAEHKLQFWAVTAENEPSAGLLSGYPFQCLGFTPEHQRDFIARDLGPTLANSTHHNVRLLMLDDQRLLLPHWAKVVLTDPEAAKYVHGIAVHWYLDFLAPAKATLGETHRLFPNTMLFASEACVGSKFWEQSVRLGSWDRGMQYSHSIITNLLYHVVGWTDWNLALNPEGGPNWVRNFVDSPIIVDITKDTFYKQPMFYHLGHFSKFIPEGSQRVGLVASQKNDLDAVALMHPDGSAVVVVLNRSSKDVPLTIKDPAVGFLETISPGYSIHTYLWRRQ
# Cytochrome P450 3A4 (Homo sapiens), sequence (P08684 whole entry, looked up): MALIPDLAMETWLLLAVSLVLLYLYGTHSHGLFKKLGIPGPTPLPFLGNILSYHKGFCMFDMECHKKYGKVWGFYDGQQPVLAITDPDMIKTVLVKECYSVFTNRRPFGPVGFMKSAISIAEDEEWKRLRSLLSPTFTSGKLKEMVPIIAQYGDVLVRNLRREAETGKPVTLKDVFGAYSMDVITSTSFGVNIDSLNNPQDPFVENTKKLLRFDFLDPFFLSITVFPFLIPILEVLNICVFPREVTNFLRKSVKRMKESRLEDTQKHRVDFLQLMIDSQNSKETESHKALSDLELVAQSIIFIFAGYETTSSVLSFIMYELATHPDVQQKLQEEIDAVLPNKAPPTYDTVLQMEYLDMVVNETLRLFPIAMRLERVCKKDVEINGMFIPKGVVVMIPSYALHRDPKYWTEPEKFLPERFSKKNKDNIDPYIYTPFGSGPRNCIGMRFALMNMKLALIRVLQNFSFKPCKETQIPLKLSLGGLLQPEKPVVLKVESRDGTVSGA
# Luciferin 4-monooxygenase (Photinus pyralis), sequence (P08659 whole entry, looked up): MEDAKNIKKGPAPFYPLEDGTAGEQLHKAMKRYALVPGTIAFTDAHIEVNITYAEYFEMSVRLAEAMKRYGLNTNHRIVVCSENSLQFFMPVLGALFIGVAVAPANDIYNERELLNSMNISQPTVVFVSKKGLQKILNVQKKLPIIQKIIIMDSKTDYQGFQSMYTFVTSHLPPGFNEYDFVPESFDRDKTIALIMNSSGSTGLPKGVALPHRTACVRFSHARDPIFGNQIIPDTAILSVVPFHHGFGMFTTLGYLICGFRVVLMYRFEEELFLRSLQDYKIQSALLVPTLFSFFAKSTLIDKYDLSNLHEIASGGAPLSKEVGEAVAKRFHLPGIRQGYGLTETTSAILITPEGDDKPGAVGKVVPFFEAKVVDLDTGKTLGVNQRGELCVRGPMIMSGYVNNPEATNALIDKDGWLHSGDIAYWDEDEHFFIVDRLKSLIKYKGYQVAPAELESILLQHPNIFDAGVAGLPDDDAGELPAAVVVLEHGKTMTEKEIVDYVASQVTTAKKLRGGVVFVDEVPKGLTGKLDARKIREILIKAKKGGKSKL
# Ubiquitin carboxyl-terminal hydrolase 1 (Homo sapiens), sequence (O94782 whole entry, looked up): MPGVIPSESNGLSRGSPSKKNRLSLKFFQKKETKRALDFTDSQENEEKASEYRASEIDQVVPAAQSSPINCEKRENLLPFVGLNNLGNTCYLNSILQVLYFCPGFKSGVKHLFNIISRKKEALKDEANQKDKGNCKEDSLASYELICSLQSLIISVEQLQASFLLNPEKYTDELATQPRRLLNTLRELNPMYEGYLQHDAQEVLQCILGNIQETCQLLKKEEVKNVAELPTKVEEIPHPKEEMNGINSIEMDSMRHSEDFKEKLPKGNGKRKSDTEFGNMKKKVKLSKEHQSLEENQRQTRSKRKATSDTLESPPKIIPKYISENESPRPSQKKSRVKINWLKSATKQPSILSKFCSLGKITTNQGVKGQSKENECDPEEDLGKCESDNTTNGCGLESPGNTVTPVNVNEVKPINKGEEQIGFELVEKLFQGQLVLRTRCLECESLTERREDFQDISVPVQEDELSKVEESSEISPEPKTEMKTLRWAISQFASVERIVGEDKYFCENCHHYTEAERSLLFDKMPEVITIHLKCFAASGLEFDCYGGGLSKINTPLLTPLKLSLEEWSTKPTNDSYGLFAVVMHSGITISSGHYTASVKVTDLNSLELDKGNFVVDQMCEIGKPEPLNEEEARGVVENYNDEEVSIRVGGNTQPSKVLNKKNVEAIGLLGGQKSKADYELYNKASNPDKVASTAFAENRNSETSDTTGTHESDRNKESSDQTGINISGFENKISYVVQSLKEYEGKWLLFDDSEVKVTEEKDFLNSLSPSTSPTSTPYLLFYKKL
# ATP-dependent 6-phosphofructokinase (Trypanosoma brucei brucei), sequence (O15648 whole entry, looked up): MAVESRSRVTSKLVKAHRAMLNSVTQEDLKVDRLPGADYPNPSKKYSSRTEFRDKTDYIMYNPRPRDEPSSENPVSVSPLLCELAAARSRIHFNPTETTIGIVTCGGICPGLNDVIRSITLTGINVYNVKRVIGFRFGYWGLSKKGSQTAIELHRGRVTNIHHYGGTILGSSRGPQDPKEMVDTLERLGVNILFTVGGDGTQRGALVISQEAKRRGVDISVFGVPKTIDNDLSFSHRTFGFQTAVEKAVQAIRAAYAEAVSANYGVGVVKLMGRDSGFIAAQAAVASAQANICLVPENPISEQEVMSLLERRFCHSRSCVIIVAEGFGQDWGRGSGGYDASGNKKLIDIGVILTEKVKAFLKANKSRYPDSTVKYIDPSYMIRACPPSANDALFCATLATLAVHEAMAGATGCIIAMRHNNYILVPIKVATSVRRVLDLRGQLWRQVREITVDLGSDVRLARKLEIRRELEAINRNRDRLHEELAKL
smiles,measurement,setting,value
c1ccc(CN2CCCC3(CCNCC3)C2)cc1,Potency,[1],> 11.4 µM (inactive)
same,outcome,[2],inactive
same,Potency,[3],inactive
same,outcome,[4],inactive
same,Potency,[5],> 46 µM (inactive)
same,outcome,[6],inactive
same,"activity change, negative = inhibition",[7]; at 57.5 µM (top of the series),2.49% (inactive)
same,max response,[7]; [17],3.6%
same,max response,[7]; [18],7.81%
c1ccc(N2CC3(CCNCC3)C2)cc1,Potency,[1],> 11.4 µM (inactive)
same,outcome,[2],inactive
same,Potency,[3],inactive
same,"activity change, negative = inhibition",[8]; at 7.69 µM (top of the series),-5.86% (inactive)
same,outcome,[4],inactive
same,Potency,[5],> 46 µM (inactive)
same,outcome,[6],inactive
same,Potency,[9],inactive
same,"activity change, negative = inhibition",[7]; at 57.5 µM (top of the series),3.32% (inactive)
same,max response,[7]; [17],11.6%
same,max response,[7]; [18],20.7%
O=C(Nc1ccccc1)N1CC[C@@]2(CCCN(C(=O)Oc3ccccc3)C2)C1,Potency,[1],> 11.4 µM (inactive)
same,outcome,[2],inactive
same,Potency,[3],15.8 µM (active)
same,"activity change, negative = inhibition",[8]; at 7.69 µM (top of the series),1.93% (inactive)
same,outcome,[4],inactive
same,Potency,[5],> 46 µM (inactive)
same,outcome,[6],inactive
same,Potency,[10],inactive
same,"activity change, negative = inhibition",[7]; at 57.5 µM (top of the series),8.84% (inactive)
same,max response,[7]; [17],9%
same,max response,[7]; [18],23.4%
O=C(Oc1ccccc1)N1CCC2(CCCN(C(c3ccccc3)c3ccccc3)C2)CC1,Potency,[1],> 11.4 µM (inactive)
same,Potency,[3],inactive
same,Potency,[5],> 46 µM (inactive)
same,outcome,[6],inactive
same,Potency,[9],inactive
same,"activity change, negative = inhibition",[7]; at 57.5 µM (top of the series),6.26% (inactive)
same,max response,[7]; [17],7.72%
same,max response,[7]; [18],16.7%
CCNC[C@H](O)c1cccc(O)c1,outcome,[2],inactive
same,Potency,[3],inactive
same,"activity change, negative = inhibition",[8]; at 17.2 µM (top of the series),-13.2% (inactive)
same,outcome,[4],inactive
same,Potency,[11],> 20.6 µM (inactive)
same,Potency,[5],> 20.6 µM (inactive)
same,outcome,[6],inactive
same,Potency,[9],inactive
same,"activity change, negative = inhibition",[7]; at 25.7 µM (top of the series),-1.26% (inactive)
same,max response,[7]; [17],-11.3%
same,max response,[7]; [18],-12.3%
same,Potency,[12],inactive
same,Potency,[13],inactive
same,Potency,[14],inactive
same,"activity, negative = inhibition",[15]; parasite line A,-4.47% (inactive)
same,"activity, negative = inhibition",[15]; parasite line B,2.63% (inactive)
same,Potency,C2A,inactive
same,Potency,CP192,inactive
same,Potency,CP262,inactive
same,Potency,FAB9,inactive
O=C(Oc1ccccc1)N1CCC2(CCN(Cc3ccccc3)CC2)CC1,Potency,[1],> 11.4 µM (inactive)
same,outcome,[2],inactive
same,Potency,[3],inactive
same,outcome,[4],inactive
same,Potency,[5],> 46 µM (inactive)
same,outcome,[6],inactive
same,Potency,[9],inactive
same,"activity change, negative = inhibition",[7]; at 57.5 µM (top of the series),2.23% (inactive)
same,max response,[7]; [17],2.36%
same,max response,[7]; [18],6.48%
COC(=O)N1CCC2(CCCN(C)C2)CC1,Potency,[1],> 11.4 µM (inactive)
same,outcome,[2],inactive
same,Potency,[3],inactive
same,outcome,[4],inactive
same,Potency,[5],> 46 µM (inactive)
same,Potency,[9],inactive
same,"activity change, negative = inhibition",[7]; at 57.5 µM (top of the series),0.789% (inactive)
same,max response,[7]; [17],6.44%
same,max response,[7]; [18],8.69%
CN1CCCC2(CCN(C(=O)Oc3ccccc3)CC2)C1,Potency,[1],> 11.4 µM (inactive)
same,outcome,[2],inactive
same,outcome,[4],inactive
same,Potency,[5],> 46 µM (inactive)
same,"activity change, negative = inhibition",[7]; at 57.5 µM (top of the series),-5.13% (inactive)
same,max response,[7]; [17],1.15%
same,max response,[7]; [18],-1.11%
ClC1=C(Cl)C2(Cl)C3C4C=CC(C4)C3C1(Cl)C2(Cl)Cl (stereo not given),Potency,[10],inactive
same,"activity change, negative = inhibition",[7]; at 57.5 µM (top of the series),4.06% (inactive)
same,max response,[7]; [17],9.06%
same,max response,[7]; [18],23.4%
same,Potency,[16],inactive
